Assay [1] can be described thus: CCTE_Simmons_CellTiterGLO_HEK293T: Viability Assessment in CCTE's Assays for Thyroperoxidase (TPO) Inhibition, Simmons Lab (AID 2283665; active means hit-call score of the fitted dose curve at least 0.9, where 1 is the maximum;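 further: cells exposed to compound for 24 h before readout; actives reduce ATP signal below DMSO vehicle meaning cytotoxicity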). Summed up:
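HEK293T, 10 000 cells/well, DMEM + 1% FBS; 8-pt titration 5 nM–87.5 uM [final], 0.5% DMSO; 24 hr, 37C, 5% CO2; CellTiter-Glo luminescence; n=3 biological replicates.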
A general note: In ATP-based viability assays light output follows the ATP content of the culture.

The nature of assay [2]: IUF_NPC1b_proliferation_BrdU_72hr: Leibniz Research Institute for Environmental Medicine (IUF) 72-hour Neural Progenitor Cell Bromodeoxyuridine (BrdU) Proliferation Assay (NPC1b) (AID 2284207). Put shortly: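 hNPC spheres (primary, GW 16-19 fetal cortex), single sphere/well, EGF+FGF medium; 72 h compound, no renewal; BrdU pulse last 16 h; luminescent ELISA; activity vs DMSO baseline; growth-factor withdrawal as positive control.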

A short description of assay [3]: IUF_NPC1a_proliferation_area_72hr: Leibniz Research Institute for Environmental Medicine (IUF) 72-hour Neural Progenitor Cell Proliferation Area Assay (NPC1a) (AID 2284208). Summed up:
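hNPC spheres (human fetal cortex, GW 16-19), one per poly-Hema U-bottom well; EGF+FGF medium; dosed day 0, no re-dosing; 72 h, 37C, 5% CO2; phase-contrast sphere area; DMSO = baseline; minus-GF = positive ctrl.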

A short description of assay [4]: IUF_NPC1_viability_72hr: Viability Assessment at 72 hours in the Leibniz Research Institute for Environmental Medicine (IUF) Neural Progenitor Cell Proliferation Assay (NPC1) (AID 2284209). Summed up:
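hNPC spheres, 1/well, EGF+FGF medium, 37C/5% CO2; dosed day 0, 72 h, no re-dosing. Resazurin reduction (alamar blue) fluorescence; DMSO = negative control/baseline; growth-factor-free wells as positive control.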

Assay [5] is described as follows: IUF_NPC2c_oligodendrocyte_migration_120hr: Leibniz Research Institute for Environmental Medicine (IUF) 120-hour Neural Progenitor Cell Migration Assay for Oligodendrocyte Migration (NPC2c) (AID 2284297).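 Further: O4-positive oligodendrocyte migration distance divided by radial glia migration distance.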 Put shortly: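 hNPC spheres (GW 16-19 cortex), PDL/laminin, DMEM/F12 3:1 + 1% N2, 37C. Dosing day 0–5, half feed day 3, DMSO ≤0.1%. Fixed 120 h; O4 ICC + Hoechst, HCI. Readout: mean oligodendrocyte distance from sphere edge / radial glia distance.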

A short description of assay [6]: IUF_NPC2a_radial_glia_migration_120hr: Leibniz Research Institute for Environmental Medicine (IUF) 120-hour Neural Progenitor Cell Migration Assay for Radial Glia Migration (NPC2a) (AID 2284298). Put shortly:
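Hoechst-stained nuclei imaged at 120 h; algorithm maps sphere core by densest nuclei, sets migration edge at density threshold, gives radial glia migration distance (um) per well vs DMSO. hNPC spheres (0.3 mm), PDL/laminin, DMEM/F12 3:1 + 1% N2.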

The nature of assay [7]: IUF_NPC2a_radial_glia_migration_72hr: Leibniz Research Institute for Environmental Medicine (IUF) 72-hour Neural Progenitor Cell Migration Assay for Radial Glia Migration (NPC2a) (AID 2284299). Summed up: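 Primary hNPC spheres, fetal brain GW 16-19, on PDL/laminin; DMEM/F12 3:1 + 1% N2. Compound dosed day 0, 7 conc. + SC, half-medium refresh day 3. 72 h brightfield, migration distance core-to-front (um), 4 directions averaged.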

The nature of assay [8]: IUF_NPC2b_neuronal_migration_120hr: Leibniz Research Institute for Environmental Medicine (IUF) 120-hour Neural Progenitor Cell Migration Assay for Neuron Migration (NPC2b) (AID 2284300). Summed up:
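hNPC spheres, PDL/laminin, DMEM:F12 3:1 + 1% N2, 37C/5% CO2; 7 concentrations + solvent control (DMSO ≤0.1%), 5 d exposure, half-feed day 3. Fix 120 h, TUBB3 ICC, HCI: mean neuron migration distance ÷ glia distance.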

Assay [9] in a line: IUF_NPC3_neuronal_differentiation_120hr: Leibniz Research Institute for Environmental Medicine (IUF) 120-hour Neuronal Differentiation Assay (NPC3) (AID 2284301). Summed up: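 Primary human fetal neural progenitor spheres (GW 16-19, 0.3 mm) plated on poly-D-lysine/laminin in N2 medium, exposed from day 0 for 120 h with half-medium refresh at day 3. TUBB3+ cells as percent of Hoechst nuclei in migration area; DMSO baseline.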

Assay [10] in a line: IUF_NPC4_neurite_length_120hr: Leibniz Research Institute for Environmental Medicine (IUF) 120-hour Neuronal Morphology Assay for Neurite Length (NPC4) (AID 2284302). Put shortly:
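Human fetal cortex (GW 16-19) neural progenitor spheres, 0.3 mm, were plated on poly-D-lysine/laminin in N2 differentiation medium and exposed from day 0 for 120 h, half-feeding at day 3. Mean TUBB3+ neurite length (µm) came from skeletonized images, relative to DMSO.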

A short description of assay [11]: IUF_NPC5_oligodendrocyte_differentiation_120hr: Leibniz Research Institute for Environmental Medicine (IUF) 120-hour Oligodendrocyte Differentiation Assay (NPC5) (AID 2284304; active means hit-call score of the fitted dose curve at least 0.9, where 1 is the maximum;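 further: primary human fetal neural progenitor spheres plated to migrate and differentiate; share of O4-positive cells among Hoechst nuclei found by CNN image analysis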). Summed up: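 hNPC spheres, fetal cortex GW 16-19; PDL/laminin, DMEM:F12 3:1 + 1% N2, 37C/5% CO2; 7 concentrations + solvent control, 5 d exposure, half-change day 3. Readout: %O4+ of Hoechst+ nuclei in migration area, CNN classification; DMSO baseline.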

Assay [12] in a line: IUF_NPC2-5_cytotoxicity_72hr: Cytotoxicity Assessment at 72 hours in the Leibniz Research Institute for Environmental Medicine (IUF) Neural Progenitor Cell Migration and Differentiation Assay for Cytotoxicity (NPC2-5) (AID 2284306; active means hit-call score of the fitted dose curve at least 0.9, where 1 is the maximum;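 further: LDH release into supernatant measured by resorufin fluorescence marking membrane damage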). Put shortly: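 Human fetal (GW 16-19) neural progenitor spheres, 0.3 mm, plated on poly-D-lysine/laminin in N2 differentiation medium and exposed from day 0 to 7 concentrations plus solvent control (DMSO ≤0.1%). LDH-dependent resazurin-to-resorufin fluorescence in supernatant at 72 h.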

Assay [13] can be described thus: IUF_NPC2-5_cytotoxicity_120hr: Cytotoxicity Assessment at 120 hours in the Leibniz Research Institute for Environmental Medicine (IUF) Neural Progenitor Cell Migration and Differentiation Assay (NPC2-5) (AID 2284307; active means hit-call score of the fitted dose curve at least 0.9, where 1 is the maximum). Put shortly:
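hNPC spheres on PDL/laminin, N2 medium, 37C; 7 concs + solvent control, DMSO ≤0.1%; 5-day exposure, half medium changed day 3. LDH in supernatant at 120 h, resazurin→resorufin fluorescence, gain-of-signal.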

Assay [14] in a line: IUF_NPC2-5_cell_number_120hr: Cell Number Assessment at 120 hours in the Leibniz Research Institute for Environmental Medicine (IUF) Neural Progenitor Cell Migration and Differentiation Assay (NPC2-5) (AID 2284308).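 Further: count of Hoechst-stained nuclei in migration zone around plated human neural progenitor spheres.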 Put shortly: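 Hoechst-stained nuclei within the migration area were counted by automated high content imaging after 120 h. Single hNPC spheres differentiated on poly-D-lysine/laminin in DMEM/F12 (3:1) with 1% N2, compound present throughout, DMSO ≤0.1%.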

Assay [15] can be described thus: IUF_NPC2-5_viability_120hr: Viability Assessment at 120 hours in the Leibniz Research Institute for Environmental Medicine (IUF) Neural Progenitor Cell Migration and Differentiation Assay (NPC2-5) (AID 2284312). Put shortly: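 Human fetal (GW 16-19) neural progenitor spheres of 0.3 mm were plated on poly-D-lysine/laminin in N2 differentiation medium and exposed from day 0 for 120 h, with half-medium refresh at day 3. Viability was read as alamar blue resazurin-to-resorufin fluorescence against DMSO.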

Assay [16] is described as follows: IUF_NPC1_cytotoxicity_72hr: Cytotoxicity Assessment at 72 hours in the Leibniz Research Institute for Environmental Medicine (IUF) Neural Progenitor Cell Proliferation Assay (NPC1) (AID 2284332; active means hit-call score of the fitted dose curve at least 0.9, where 1 is the maximum;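 further: rising LDH signal means more cytotoxicity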). Summed up: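 Spheres of primary human neural progenitors are plated one per well on day 0 in growth-factor medium and dosed at once. After three days at 37C, supernatant LDH is measured fluorimetrically via resazurin reduction.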

A short description of assay [17]: CCTE_Shafer_MEA_acute_spike_number: CCTE's Neural Acute Assay for Total Number of Spikes, Shafer Lab (AID 2284008).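 Further: curve fitted for decrease in spike count so AC50 reflects inhibitors.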 Summed up: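 Rat cortical cultures, DIV 13/15, 37 C. 40 min baseline rec, cpd 0.03-40 uM, 40 min post-dose rec. Band-pass 300-5000 Hz, spike threshold 8x rms; % change in spike count per well, DMSO neg ctrl, loss-of-signal fit.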
The nature of assay [18]: CCTE_Mundy_HCI_hN2_NOG_NeuronCount: CCTE's Neurite Outgrowth Assay in human hN2 cells for Neuron Count, Mundy Lab (AID 2284221; active means hit-call score of the fitted dose curve at least 0.9, where 1 is the maximum). Summed up: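 Read-out is the number of betaIII-tubulin-positive neurons imaged by automated high-content analysis, with DMSO as negative control.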
Assay [19] in a line: CCTE_Mundy_HCI_Cortical_Synap_Neur_Matur_NeuronCount: CCTE's Synaptogenesis and Neurite Maturation Assay in rat cortical cells for Neuron Count, Mundy Lab (AID 2284242; active means hit-call score of the fitted dose curve at least 0.9, where 1 is the maximum;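 further: hits reduce neuron count versus DMSO baseline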). Put shortly:
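Neuron number was scored by automated high-content imaging of Hoechst- and MAP2-labelled rat primary cortical cells. Glial growth was arrested with AraC at DIV 5, compounds were applied from DIV 7, and cultures ended at DIV 12.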

Another assay addresses THRB (gene 7068) (UniProt P10828). In words: TOX21_TRB_BLA_Agonist_Followup_ratio: Tox21 Thyroid Hormone Receptor beta Agonism Beta-lactamase (BLA) Follow-Up Assay, Ratio (AID 2283954; active means hit-call score of the fitted dose curve at least 0.9, where 1 is the maximum). Summed up:
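Human TRβ LBD–GAL4 DBD fusion in GeneBLAzer UAS-bla HEK293T cells; 11 concentrations in triplicate, 18 h at 37°C/5% CO2, T3 as agonist control. CCF4-AM substrate 2 h at room temperature; 460:530 nm ratio fitted for gain of signal versus DMSO.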

Results filed as inconclusive are left out. Active and inactive are the calls of the source. How the source made its calls, unless noted: active means hit-call score of the fitted dose curve at least 0.9, where 1 is the maximum; inactive means score below 0.9.

Sequence of THRB (gene 7068) (P10828 whole entry, looked up, the tested form may be a part): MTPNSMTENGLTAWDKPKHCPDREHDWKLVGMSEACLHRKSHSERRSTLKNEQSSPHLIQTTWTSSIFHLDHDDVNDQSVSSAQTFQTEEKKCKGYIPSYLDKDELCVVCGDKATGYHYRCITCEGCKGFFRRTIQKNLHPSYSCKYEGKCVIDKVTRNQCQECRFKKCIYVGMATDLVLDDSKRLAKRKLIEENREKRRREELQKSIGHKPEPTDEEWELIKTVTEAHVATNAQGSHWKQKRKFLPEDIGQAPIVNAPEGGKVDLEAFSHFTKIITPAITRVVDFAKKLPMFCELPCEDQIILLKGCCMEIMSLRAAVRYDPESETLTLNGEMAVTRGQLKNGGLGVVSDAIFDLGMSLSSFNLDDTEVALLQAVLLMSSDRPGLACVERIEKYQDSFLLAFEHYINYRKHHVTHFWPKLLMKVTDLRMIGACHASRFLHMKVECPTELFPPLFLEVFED

Broadly, the AC50 is the concentration giving half of the maximal activity seen. Turning to `CCN(CC)CCNC(=O)c1c(C)[nH]c(/C=C2\C(=O)Nc3ccc(F)cc32)c1C`, the half-maximal activity concentration (AC50) in assay [1] is 12.8 µM (active).

As for `CC1(C)S[C@@H]2[C@H](NC(=O)[C@H](N)c3ccc(O)cc3)C(=O)N2[C@H]1C(=O)O`, the compound was classed as inactive in assay [2], in assay [3], in assay [4], in assay [5], in assay [6] and in [7]. For the same compound, the call in assay [8], in assay [9], in assay [10], in [11], in assay [12] and in assay [13] was inactive. Also, the outcome in [14], in assay [15] and in assay [16] was inactive.

In the case of `CN(C)C(=O)C(CCN1CCC(O)(c2ccc(Cl)cc2)CC1)(c1ccccc1)c1ccccc1`, the results for the concentration at half-maximal activity (AC50) in assay [17], in assay [18] and in assay [19] were 0.291 µM (active), 13.9 µM (active) and 8.36 µM (active), respectively.

As to `Cc1cc(-n2c(=O)[nH]c(=O)n(C)c2=O)ccc1Oc1ccc(S(=O)(=O)C(F)(F)F)cc1`, the outcome with THRB (gene 7068) was inactive.

For the origin of these results see PubChem BioAssay (EPA / NIEHS).
